# Changes are numbered by the printed parent chain.
# Experiments:
# Assay in all cases: PBM; 200 nM protein, PBS
# Conditions in all cases: dsDNA, one strand shown
# HOXB9 [1] = target: HOXB9 (Homo sapiens, UniProt P17482 171-250, T197M)
# HOXC9 [2] = target: HOXC9 (Homo sapiens, UniProt P31274 178-260, K195R)
# VENTX [3] = target: T1, VENTX (Homo sapiens, UniProt O95231 78-163)
# T1 sequence: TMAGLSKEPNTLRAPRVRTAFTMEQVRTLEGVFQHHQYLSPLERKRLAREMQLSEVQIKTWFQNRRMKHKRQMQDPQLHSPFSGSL
# PAX4 [4] = target: T2, PAX4 (Homo sapiens, UniProt O43316 9-242, R200K)
# T2 sequence: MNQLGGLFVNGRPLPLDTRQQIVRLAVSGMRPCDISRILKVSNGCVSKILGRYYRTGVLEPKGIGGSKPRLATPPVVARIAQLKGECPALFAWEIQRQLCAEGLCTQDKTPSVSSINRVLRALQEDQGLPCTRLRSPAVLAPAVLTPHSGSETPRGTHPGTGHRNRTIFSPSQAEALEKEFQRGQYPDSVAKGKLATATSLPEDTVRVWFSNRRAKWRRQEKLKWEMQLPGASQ
# VENTX [5] = target: T3, VENTX (Homo sapiens, UniProt O95231 78-163, Y115F)
# T3 sequence: T1 sequence with Y38F
# PAX4 [6] = target: T4, PAX4 (Homo sapiens, UniProt O43316 9-242)
# T4 sequence: T2 sequence with K192R
# HOXB9 [7] = target: HOXB9 (Homo sapiens, UniProt P17482 171-250)
# PAX4 [8] = target: T5, PAX4 (Homo sapiens, UniProt O43316 9-242, R200Q)
# T5 sequence: T2 sequence with K192Q
# HOXC9 [9] = target: HOXC9 (Homo sapiens, UniProt P31274 178-260, R193K)
# HOXA2 [10] = target: HOXA2 (Homo sapiens, UniProt O43364 129-215, R185K)
# PAX4 [11] = target: T6, PAX4 (Homo sapiens, UniProt O43316 9-242, F177V)
# T6 sequence: T2 sequence with F169V, K192R
# HOXC10 = HOXC10 (Homo sapiens, UniProt Q9NYD6 254-340, K271E)
# PAX4 [12] = target: T7, PAX4 (Homo sapiens, UniProt O43316 9-242, F177Y)
# T7 sequence: T2 sequence with F169Y, K192R
# HOXB9 [13] = target: HOXB9 (Homo sapiens, UniProt P17482 171-250, R186Q)
# HOXC9 [14] = target: HOXC9 (Homo sapiens, UniProt P31274 178-260, R222W)
# PAX4 [15] = target: T8, PAX4 (Homo sapiens, UniProt O43316 9-242, R227W)
# T8 sequence: T2 sequence with K192R, R219W
# HOXA2 [16] = target: HOXA2 (Homo sapiens, UniProt O43364 129-215, Y150S)
# HOXA2 [17] = target: HOXA2 (Homo sapiens, UniProt O43364 129-215)
# HOXA2 (Homo sapiens, UniProt O43364 129-215), sequence (O43364 129-215): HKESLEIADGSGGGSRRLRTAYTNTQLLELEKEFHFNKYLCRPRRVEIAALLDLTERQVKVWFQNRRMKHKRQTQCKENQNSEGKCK
# HOXC10, sequence (Q9NYD6 254-340 K271E): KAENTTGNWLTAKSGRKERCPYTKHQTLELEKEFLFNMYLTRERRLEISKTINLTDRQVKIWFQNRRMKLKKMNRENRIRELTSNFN
# HOXA2 (Homo sapiens, UniProt O43364 129-215, R185K), sequence (O43364 129-215 R185K): as the sequence (O43364 129-215) above, with R57K counted along it
# HOXB9 (Homo sapiens, UniProt P17482 171-250, T197M), sequence (P17482 171-250 T197M): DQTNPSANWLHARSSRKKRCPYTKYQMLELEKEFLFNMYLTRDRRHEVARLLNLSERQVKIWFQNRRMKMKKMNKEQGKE
# HOXC9 (Homo sapiens, UniProt P31274 178-260, R193K), sequence (P31274 178-260 R193K): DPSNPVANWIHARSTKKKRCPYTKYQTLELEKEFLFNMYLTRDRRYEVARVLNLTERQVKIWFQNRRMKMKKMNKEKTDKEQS
# HOXC9 (Homo sapiens, UniProt P31274 178-260, K195R), sequence (P31274 178-260 K195R): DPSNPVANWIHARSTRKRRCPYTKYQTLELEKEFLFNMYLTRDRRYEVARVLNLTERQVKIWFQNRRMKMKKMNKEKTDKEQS
# HOXA2 (Homo sapiens, UniProt O43364 129-215, Y150S), sequence (O43364 129-215 Y150S): as the sequence (O43364 129-215) above, with Y22S counted along it
# HOXC9 (Homo sapiens, UniProt P31274 178-260, R222W), sequence (P31274 178-260 R222W): as the sequence (P31274 178-260 R193K) above, with K16R, R45W counted along it
# HOXB9 (Homo sapiens, UniProt P17482 171-250, R186Q), sequence (P17482 171-250 R186Q): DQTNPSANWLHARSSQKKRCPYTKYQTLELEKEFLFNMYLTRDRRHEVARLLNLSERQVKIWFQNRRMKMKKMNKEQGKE
# HOXB9 (Homo sapiens, UniProt P17482 171-250), sequence (P17482 171-250): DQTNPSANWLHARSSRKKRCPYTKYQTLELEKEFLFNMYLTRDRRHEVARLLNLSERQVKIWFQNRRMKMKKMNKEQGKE
sequence,measurement,setting,value
ATCAATTA,binding signal,HOXB9 [1],"10.1 upbm affinity estimate (log intensity, higher = more binding, comparable within an allelic series)"
same,binding signal,HOXC9 [2],"12.5 upbm affinity estimate (log intensity, higher = more binding, comparable within an allelic series)"
same,binding signal,VENTX [3],"12.7 upbm affinity estimate (log intensity, higher = more binding, comparable within an allelic series)"
same,binding signal,PAX4 [4],"11.8 upbm affinity estimate (log intensity, higher = more binding, comparable within an allelic series)"
same,binding signal,VENTX [5],"11.8 upbm affinity estimate (log intensity, higher = more binding, comparable within an allelic series)"
same,binding signal,PAX4 [6],"12.4 upbm affinity estimate (log intensity, higher = more binding, comparable within an allelic series)"
same,binding signal,HOXB9 [7],"11.7 upbm affinity estimate (log intensity, higher = more binding, comparable within an allelic series)"
same,binding signal,PAX4 [8],"12.2 upbm affinity estimate (log intensity, higher = more binding, comparable within an allelic series)"
same,binding signal,HOXC9 [9],"12.6 upbm affinity estimate (log intensity, higher = more binding, comparable within an allelic series)"
same,binding signal,HOXA2 [10],"13.6 upbm affinity estimate (log intensity, higher = more binding, comparable within an allelic series)"
same,binding signal,PAX4 [11],"10.7 upbm affinity estimate (log intensity, higher = more binding, comparable within an allelic series)"
same,binding signal,HOXC10,"11.9 upbm affinity estimate (log intensity, higher = more binding, comparable within an allelic series)"
same,binding signal,PAX4 [12],"11.2 upbm affinity estimate (log intensity, higher = more binding, comparable within an allelic series)"
same,binding signal,HOXB9 [13],"11.5 upbm affinity estimate (log intensity, higher = more binding, comparable within an allelic series)"
same,binding signal,HOXC9 [14],"11.1 upbm affinity estimate (log intensity, higher = more binding, comparable within an allelic series)"
same,binding signal,PAX4 [15],"11 upbm affinity estimate (log intensity, higher = more binding, comparable within an allelic series)"
same,binding signal,HOXA2 [16],"10.9 upbm affinity estimate (log intensity, higher = more binding, comparable within an allelic series)"
same,binding signal,HOXA2 [17],"12.7 upbm affinity estimate (log intensity, higher = more binding, comparable within an allelic series)"
TCAATTAA,binding signal,VENTX [3],"12.4 upbm affinity estimate (log intensity, higher = more binding, comparable within an allelic series)"
same,binding signal,VENTX [5],"11.6 upbm affinity estimate (log intensity, higher = more binding, comparable within an allelic series)"
same,binding signal,PAX4 [8],"11.8 upbm affinity estimate (log intensity, higher = more binding, comparable within an allelic series)"
same,binding signal,HOXA2 [10],"13.2 upbm affinity estimate (log intensity, higher = more binding, comparable within an allelic series)"
same,binding signal,HOXA2 [16],"10.7 upbm affinity estimate (log intensity, higher = more binding, comparable within an allelic series)"
same,binding signal,HOXA2 [17],"12.4 upbm affinity estimate (log intensity, higher = more binding, comparable within an allelic series)"
GTCAATTA,binding signal,HOXC9 [2],"11.9 upbm affinity estimate (log intensity, higher = more binding, comparable within an allelic series)"
same,binding signal,HOXC9 [9],"11.9 upbm affinity estimate (log intensity, higher = more binding, comparable within an allelic series)"
same,binding signal,HOXA2 [10],"13.2 upbm affinity estimate (log intensity, higher = more binding, comparable within an allelic series)"
same,binding signal,HOXC9 [14],"10.7 upbm affinity estimate (log intensity, higher = more binding, comparable within an allelic series)"
same,binding signal,HOXA2 [16],"10.7 upbm affinity estimate (log intensity, higher = more binding, comparable within an allelic series)"
same,binding signal,HOXA2 [17],"12.3 upbm affinity estimate (log intensity, higher = more binding, comparable within an allelic series)"
CAATTACC,binding signal,VENTX [5],"11.5 upbm affinity estimate (log intensity, higher = more binding, comparable within an allelic series)"
same,binding signal,HOXA2 [10],"13.1 upbm affinity estimate (log intensity, higher = more binding, comparable within an allelic series)"
ATAATTAG,binding signal,HOXB9 [1],"10.2 upbm affinity estimate (log intensity, higher = more binding, comparable within an allelic series)"
same,binding signal,VENTX [3],"12.9 upbm affinity estimate (log intensity, higher = more binding, comparable within an allelic series)"
same,binding signal,PAX4 [4],"12 upbm affinity estimate (log intensity, higher = more binding, comparable within an allelic series)"
same,binding signal,VENTX [5],"12.3 upbm affinity estimate (log intensity, higher = more binding, comparable within an allelic series)"
same,binding signal,PAX4 [6],"12.7 upbm affinity estimate (log intensity, higher = more binding, comparable within an allelic series)"
same,binding signal,PAX4 [8],"12.6 upbm affinity estimate (log intensity, higher = more binding, comparable within an allelic series)"
same,binding signal,HOXA2 [10],"13.8 upbm affinity estimate (log intensity, higher = more binding, comparable within an allelic series)"
same,binding signal,PAX4 [11],"10.8 upbm affinity estimate (log intensity, higher = more binding, comparable within an allelic series)"
same,binding signal,HOXC10,"11.8 upbm affinity estimate (log intensity, higher = more binding, comparable within an allelic series)"
same,binding signal,PAX4 [12],"11.3 upbm affinity estimate (log intensity, higher = more binding, comparable within an allelic series)"
same,binding signal,PAX4 [15],"11.3 upbm affinity estimate (log intensity, higher = more binding, comparable within an allelic series)"
same,binding signal,HOXA2 [16],"11 upbm affinity estimate (log intensity, higher = more binding, comparable within an allelic series)"
same,binding signal,HOXA2 [17],"13.1 upbm affinity estimate (log intensity, higher = more binding, comparable within an allelic series)"
AGCAATTA,binding signal,HOXB9 [1],"9.96 upbm affinity estimate (log intensity, higher = more binding, comparable within an allelic series)"
same,binding signal,VENTX [3],"12.4 upbm affinity estimate (log intensity, higher = more binding, comparable within an allelic series)"
same,binding signal,VENTX [5],"11.8 upbm affinity estimate (log intensity, higher = more binding, comparable within an allelic series)"
same,binding signal,HOXA2 [10],"13.3 upbm affinity estimate (log intensity, higher = more binding, comparable within an allelic series)"
same,binding signal,HOXC10,"11.8 upbm affinity estimate (log intensity, higher = more binding, comparable within an allelic series)"
same,binding signal,HOXA2 [16],"10.8 upbm affinity estimate (log intensity, higher = more binding, comparable within an allelic series)"
same,binding signal,HOXA2 [17],"12.5 upbm affinity estimate (log intensity, higher = more binding, comparable within an allelic series)"
GGCAATTA,binding signal,HOXB9 [1],"10.2 upbm affinity estimate (log intensity, higher = more binding, comparable within an allelic series)"
same,binding signal,HOXC9 [2],"12.6 upbm affinity estimate (log intensity, higher = more binding, comparable within an allelic series)"
same,binding signal,VENTX [3],"12.5 upbm affinity estimate (log intensity, higher = more binding, comparable within an allelic series)"
same,binding signal,VENTX [5],"11.8 upbm affinity estimate (log intensity, higher = more binding, comparable within an allelic series)"
same,binding signal,HOXB9 [7],"11.8 upbm affinity estimate (log intensity, higher = more binding, comparable within an allelic series)"
same,binding signal,HOXC9 [9],"12.5 upbm affinity estimate (log intensity, higher = more binding, comparable within an allelic series)"
same,binding signal,HOXA2 [10],"13.3 upbm affinity estimate (log intensity, higher = more binding, comparable within an allelic series)"
same,binding signal,HOXC10,"12 upbm affinity estimate (log intensity, higher = more binding, comparable within an allelic series)"
same,binding signal,HOXB9 [13],"11.5 upbm affinity estimate (log intensity, higher = more binding, comparable within an allelic series)"
same,binding signal,HOXA2 [16],"10.8 upbm affinity estimate (log intensity, higher = more binding, comparable within an allelic series)"
same,binding signal,HOXA2 [17],"12.5 upbm affinity estimate (log intensity, higher = more binding, comparable within an allelic series)"
CTAATTAC,binding signal,HOXB9 [1],"10.1 upbm affinity estimate (log intensity, higher = more binding, comparable within an allelic series)"
same,binding signal,VENTX [3],"13.2 upbm affinity estimate (log intensity, higher = more binding, comparable within an allelic series)"
same,binding signal,PAX4 [4],"12 upbm affinity estimate (log intensity, higher = more binding, comparable within an allelic series)"
same,binding signal,VENTX [5],"12.7 upbm affinity estimate (log intensity, higher = more binding, comparable within an allelic series)"
same,binding signal,PAX4 [6],"12.5 upbm affinity estimate (log intensity, higher = more binding, comparable within an allelic series)"
same,binding signal,PAX4 [8],"12.3 upbm affinity estimate (log intensity, higher = more binding, comparable within an allelic series)"
same,binding signal,HOXA2 [10],"14 upbm affinity estimate (log intensity, higher = more binding, comparable within an allelic series)"
same,binding signal,PAX4 [11],"10.6 upbm affinity estimate (log intensity, higher = more binding, comparable within an allelic series)"
same,binding signal,HOXC10,"12 upbm affinity estimate (log intensity, higher = more binding, comparable within an allelic series)"
same,binding signal,PAX4 [12],"11.1 upbm affinity estimate (log intensity, higher = more binding, comparable within an allelic series)"
same,binding signal,PAX4 [15],"11.1 upbm affinity estimate (log intensity, higher = more binding, comparable within an allelic series)"
same,binding signal,HOXA2 [16],"10.9 upbm affinity estimate (log intensity, higher = more binding, comparable within an allelic series)"
same,binding signal,HOXA2 [17],"13.4 upbm affinity estimate (log intensity, higher = more binding, comparable within an allelic series)"
TATTAGAA,binding signal,PAX4 [4],"11 upbm affinity estimate (log intensity, higher = more binding, comparable within an allelic series)"
same,binding signal,PAX4 [6],"11.3 upbm affinity estimate (log intensity, higher = more binding, comparable within an allelic series)"
same,binding signal,PAX4 [8],"11 upbm affinity estimate (log intensity, higher = more binding, comparable within an allelic series)"
same,binding signal,PAX4 [11],"10.3 upbm affinity estimate (log intensity, higher = more binding, comparable within an allelic series)"
CCCTACGG,binding signal,HOXC9 [2],"9.6 upbm affinity estimate (log intensity, higher = more binding, comparable within an allelic series)"
same,binding signal,VENTX [3],"8.36 upbm affinity estimate (log intensity, higher = more binding, comparable within an allelic series)"
same,binding signal,VENTX [5],"8.13 upbm affinity estimate (log intensity, higher = more binding, comparable within an allelic series)"
same,binding signal,HOXC9 [9],"9.67 upbm affinity estimate (log intensity, higher = more binding, comparable within an allelic series)"
same,binding signal,HOXC9 [14],"9.62 upbm affinity estimate (log intensity, higher = more binding, comparable within an allelic series)"

# Reference: paper PMC11006913
